Assay results published in the supplement of paper PMC10849652.
About 7,900 targets were measured; listed, in parts, are those with a hit and a random draw of the rest. About 0.6% of all pairs of compound and target were hits.

What was measured:
Test in all cases: log2 fold change, soluble protein after heating vs DMSO (PISA); higher = thermal stabilisation; K562 cells, 10 uM, 30 min; active = over 0.2 and 3.5 SD of the protein, either way, in both replicates (recomputed)
erlotinib = compound: C#Cc1cccc(Nc2ncnc3cc(OCCOC)c(OCCOC)cc23)c1 [erlotinib]
Summary of the method: (§1)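 Soluble protein was quantified by TMTpro 16plex LC-MS/MS after channel sums were equalised. It was obtained as the supernatant after 21,000xg for 90 min from pooled aliquots of K562 cells (2×10^6 cells/mL, 10 μM compound, 30 min) heated for 3 min across 48°C-58°C and extracted in PBS with 0.5% NP-40 at 4°C. Thermal stability values are relative to control samples and come from duplicates. They are given as log2 fold changes.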

[1] = compound: C/C(=N\NC(=O)C1=CC(=CC=C1)S(=O)(=O)N2CCOCC2)/C3=C(C=CC(=C3)Cl)O
Summary of the method: as §1

[2] = compound: C1=CC(=C(C=C1Cl)C2=NC3=NC=CN=C3C(=N2)NC4=CC=NC=C4)F
Summary of the method: as §1

[3] = compound: C1=CC(=CC=C1C2=NC3=C(N2)C=C(C=C3)C(=O)N)OC4=CC=C(C=C4)Cl
Summary of the method: as §1

[4] = compound: C1=CC2=C(C=CC(=C2)/C=C\3/C(=O)NC(=NCC4=CC=CS4)S3)N=C1
Summary of the method: as §1

[5] = compound: C1=CC2=NC=CN=C2C=C1/C=C/3\C(=O)NC(=O)S3
Summary of the method: as §1

[6] = compound: C1=CC=C2C(=C1)C3=NNC4=CC=CC(=C43)C2=O
Summary of the method: as §1

[7] = compound: C1CCN(C1)C(=O)NC2=CC=CC(=C2)NC3=NC=C(C(=N3)NCCC4=CN=CN4)Br
Summary of the method: as §1

[8] = compound: C1CN(CCC1(CC2=CC=C(C=C2)Cl)N)C3=NC=NC4=C3C=CN4
Summary of the method: as §1

[9] = compound: C1=CC=C(C=C1)C2=NC(=C(N2)C3=CC=NC=C3)C4=CC(=C(C=C4)Cl)O
Summary of the method: as §1

Measured: log2 fold change

ACP1 (UniProt P24666)
inactive: erlotinib 0.149 | [1] 0.06 | [2] 0.035 | [3] -0.066 | [4] 0.224 | [5] -0.059 | [6] 0.109 | [7] -0.001 | [8] -0.015

ARL4A (UniProt P40617)
UniProt P40617, sequence (P40617 whole entry, looked up): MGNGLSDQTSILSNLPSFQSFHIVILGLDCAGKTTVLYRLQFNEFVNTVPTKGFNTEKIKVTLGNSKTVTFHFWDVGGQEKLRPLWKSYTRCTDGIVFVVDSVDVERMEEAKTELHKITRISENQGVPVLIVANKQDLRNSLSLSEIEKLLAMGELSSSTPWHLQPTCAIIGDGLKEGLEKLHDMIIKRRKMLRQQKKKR
inactive: [1] 0.009 | [4] 0.35 | [5] -0.053 | [6] 0.047

AZI2 (UniProt Q9H6S1)
inactive: erlotinib -0.039 | [3] -0.211 | [5] 0.009 | [9] -0.012 | [7] -0.025 | [8] 0.04

ABITRAM (UniProt Q9NX38)
inactive: [1] 0.084 | [2] 0.029 | [4] 0.018 | [5] 0.023 | [9] -0.05 | [6] 0.034 | [7] -0.037 | [8] 0.018

ATP6V0A1 (UniProt Q93050)
inactive: [5] 0.187

BAIAP2 isoform 4 (UniProt Q9UQB8)
inactive: [7] -0.16 | [8] -0.048

ADAMTS5 (UniProt Q9UNA0)
UniProt Q9UNA0, sequence (Q9UNA0 whole entry, looked up): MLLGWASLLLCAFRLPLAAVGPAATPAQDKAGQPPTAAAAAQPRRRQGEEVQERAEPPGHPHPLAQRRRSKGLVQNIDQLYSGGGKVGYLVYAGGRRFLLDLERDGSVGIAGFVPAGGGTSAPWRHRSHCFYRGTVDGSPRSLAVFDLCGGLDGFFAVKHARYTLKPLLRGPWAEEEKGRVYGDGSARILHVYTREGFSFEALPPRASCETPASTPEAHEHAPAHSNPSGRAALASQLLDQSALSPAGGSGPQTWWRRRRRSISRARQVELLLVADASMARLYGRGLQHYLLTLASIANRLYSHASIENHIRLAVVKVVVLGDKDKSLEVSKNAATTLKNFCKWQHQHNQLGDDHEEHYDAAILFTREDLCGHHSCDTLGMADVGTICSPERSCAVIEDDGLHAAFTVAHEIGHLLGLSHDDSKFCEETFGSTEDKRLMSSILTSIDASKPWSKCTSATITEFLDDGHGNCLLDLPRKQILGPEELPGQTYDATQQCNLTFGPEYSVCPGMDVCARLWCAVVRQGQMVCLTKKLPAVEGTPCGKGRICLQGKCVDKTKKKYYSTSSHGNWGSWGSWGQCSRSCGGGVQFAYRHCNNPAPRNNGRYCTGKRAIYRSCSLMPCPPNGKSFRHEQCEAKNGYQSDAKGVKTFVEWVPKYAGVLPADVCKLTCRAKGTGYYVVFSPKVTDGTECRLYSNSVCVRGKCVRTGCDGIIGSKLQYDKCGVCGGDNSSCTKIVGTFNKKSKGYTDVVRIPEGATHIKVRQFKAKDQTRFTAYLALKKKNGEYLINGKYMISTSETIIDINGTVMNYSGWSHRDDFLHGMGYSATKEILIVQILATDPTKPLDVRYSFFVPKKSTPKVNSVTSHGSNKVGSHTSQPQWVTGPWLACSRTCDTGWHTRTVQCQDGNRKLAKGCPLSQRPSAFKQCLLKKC
inactive: erlotinib 0.186 | [3] -0.124 | [4] 0.171 | [5] 0.012 | [9] 0.072 | [6] 0.043 | [7] -0.06 | [8] 0.113
active: [1] -0.518

ARRDC1 (UniProt Q8N5I2)
UniProt Q8N5I2, sequence (Q8N5I2 whole entry, looked up): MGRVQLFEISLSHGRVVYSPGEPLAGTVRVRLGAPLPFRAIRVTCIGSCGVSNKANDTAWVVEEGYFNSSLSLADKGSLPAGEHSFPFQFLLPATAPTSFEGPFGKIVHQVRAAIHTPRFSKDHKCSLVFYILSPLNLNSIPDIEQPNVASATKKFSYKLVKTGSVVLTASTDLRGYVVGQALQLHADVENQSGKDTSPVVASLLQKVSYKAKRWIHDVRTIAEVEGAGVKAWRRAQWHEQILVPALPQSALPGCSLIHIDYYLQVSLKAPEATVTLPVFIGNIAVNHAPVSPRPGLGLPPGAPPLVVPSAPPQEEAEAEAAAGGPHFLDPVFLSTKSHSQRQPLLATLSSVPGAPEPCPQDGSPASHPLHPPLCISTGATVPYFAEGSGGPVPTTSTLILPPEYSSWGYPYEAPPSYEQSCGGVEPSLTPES
inactive: erlotinib -0.079 | [2] -0.075 | [3] 0.038 | [5] -0.05 | [9] 0.042 | [7] -0.03 | [8] -0.066

BRD3 (UniProt Q15059)
inactive: erlotinib -0.282 | [1] -0.072 | [3] 0.061 | [4] -0.021 | [5] 0.071 | [9] 0.128 | [6] 0.059 | [7] -0.163 | [8] -0.024

AASDH (UniProt Q4L235)
inactive: erlotinib 0.113 | [2] 0.037 | [3] 0.048 | [5] 0.158 | [9] 0.003 | [7] -0.058 | [8] 0.034

AP2M1 (UniProt C9JTK4)
inactive: [1] -0.114 | [2] 0.036 | [4] 0.322 | [5] 0.172 | [6] -0.12 | [7] 0.084 | [8] -0.065

ANGEL1 (UniProt Q9UNK9)
inactive: [5] 0.161 | [9] -0.107 | [7] -0.149 | [8] 0.092

AKNA (UniProt Q7Z591)
inactive: erlotinib -0.147 | [3] 0.195

AP2S1 (UniProt M0QZ21)
inactive: [7] -0.625 | [8] 0.21

ACTR3B (UniProt Q9P1U1)
inactive: erlotinib -0.033 | [3] 0.073 | [9] -0.078 | [7] -0.012 | [8] 0.145

APOH (UniProt P02749)
inactive: erlotinib -0.214 | [1] -0.028 | [3] 0.051 | [4] -0.026 | [5] 0.069 | [9] -0.1 | [6] -0.092 | [7] 0.188 | [8] 0.09

ADPRH (UniProt P54922)
UniProt P54922, sequence (P54922 whole entry, looked up): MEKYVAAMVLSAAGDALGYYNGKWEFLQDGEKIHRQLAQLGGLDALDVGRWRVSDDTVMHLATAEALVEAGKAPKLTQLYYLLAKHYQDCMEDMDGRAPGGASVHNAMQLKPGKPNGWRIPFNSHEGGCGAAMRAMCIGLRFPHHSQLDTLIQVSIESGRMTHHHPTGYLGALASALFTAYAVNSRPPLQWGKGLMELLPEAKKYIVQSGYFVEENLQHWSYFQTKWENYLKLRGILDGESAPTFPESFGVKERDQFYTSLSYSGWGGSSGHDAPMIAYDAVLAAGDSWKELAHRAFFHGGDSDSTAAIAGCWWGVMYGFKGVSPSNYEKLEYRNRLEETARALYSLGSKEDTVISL
inactive: erlotinib -0.021 | [2] -0.047 | [3] -0.047 | [5] 0.008 | [9] -0.011 | [7] 0.141 | [8] -0.065

ADD1 isoform 4 (UniProt P35611)
inactive: [2] 0.169 | [5] -0.019

ARHGAP4 isoform 2 (UniProt P98171)
inactive: erlotinib 0.042 | [1] -0.338 | [3] 0.033 | [4] 0.121 | [5] -0.209 | [9] -0.016 | [6] -0.061 | [7] -0.117 | [8] 0.015

ARMC8 isoform 6 (UniProt Q8IUR7)
inactive: erlotinib -0.145 | [1] 0.081 | [3] -0.168 | [4] -0.075 | [5] 0.078 | [6] -0.067

BAP18 isoform 3 (UniProt Q8IXM2)
inactive: erlotinib 0.02 | [3] -0.146 | [7] -0.039 | [8] -0.015

ADD2 isoform 9 (UniProt P35612)
inactive: [5] -0.025 | [9] 0.203

AARSD1 (UniProt Q9BTE6)
UniProt Q9BTE6, sequence (Q9BTE6 whole entry, looked up): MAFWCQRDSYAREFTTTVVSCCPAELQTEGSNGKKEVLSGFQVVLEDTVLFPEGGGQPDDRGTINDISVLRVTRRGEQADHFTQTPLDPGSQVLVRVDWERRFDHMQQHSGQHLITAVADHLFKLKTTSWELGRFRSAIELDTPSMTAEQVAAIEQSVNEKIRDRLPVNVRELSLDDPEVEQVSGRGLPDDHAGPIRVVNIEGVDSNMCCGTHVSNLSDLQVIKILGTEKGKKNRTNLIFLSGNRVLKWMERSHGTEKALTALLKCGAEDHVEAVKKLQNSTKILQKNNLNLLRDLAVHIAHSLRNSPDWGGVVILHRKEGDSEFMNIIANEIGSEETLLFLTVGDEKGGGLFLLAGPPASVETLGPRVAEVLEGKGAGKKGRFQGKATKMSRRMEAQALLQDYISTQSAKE
inactive: erlotinib 0.131 | [1] -0.415 | [3] 0.054 | [4] -0.063 | [5] -0.117 | [6] 0.197

APH1A (UniProt Q96BI3)
inactive: erlotinib 0 | [1] -0.046 | [3] 0.052 | [4] 0.073 | [5] 0.048 | [6] -0.09 | [7] -0.188 | [8] 0.071

ARFIP1 isoform 2 (UniProt P53367)
UniProt P53367, sequence (P53367 whole entry, looked up): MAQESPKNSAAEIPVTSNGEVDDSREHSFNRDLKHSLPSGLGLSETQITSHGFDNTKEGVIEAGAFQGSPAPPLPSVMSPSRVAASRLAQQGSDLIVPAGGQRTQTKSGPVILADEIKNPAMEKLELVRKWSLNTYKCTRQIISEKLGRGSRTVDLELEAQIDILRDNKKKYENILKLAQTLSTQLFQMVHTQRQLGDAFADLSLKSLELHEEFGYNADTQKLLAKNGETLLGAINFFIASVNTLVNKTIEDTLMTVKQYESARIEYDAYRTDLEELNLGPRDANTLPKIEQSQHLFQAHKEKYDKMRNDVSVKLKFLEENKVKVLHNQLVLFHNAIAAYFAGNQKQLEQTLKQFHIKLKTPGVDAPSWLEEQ
inactive: erlotinib 0.106 | [2] -0.064 | [3] -0.051 | [5] -0.06

BDH2 (UniProt Q9BUT1)
UniProt Q9BUT1, sequence (Q9BUT1 whole entry, looked up): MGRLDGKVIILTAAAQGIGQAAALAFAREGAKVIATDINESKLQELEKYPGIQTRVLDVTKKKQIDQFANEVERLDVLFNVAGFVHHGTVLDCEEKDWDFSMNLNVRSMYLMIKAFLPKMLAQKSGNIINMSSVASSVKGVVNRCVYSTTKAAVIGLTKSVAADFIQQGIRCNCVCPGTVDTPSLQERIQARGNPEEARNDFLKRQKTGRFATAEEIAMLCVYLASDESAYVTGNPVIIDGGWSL
inactive: erlotinib -0.003 | [1] 0.204 | [3] 0.184 | [4] -0.031 | [5] -0.005 | [9] 0.085 | [6] 0.103

BRMS1 (UniProt Q9HCU9)
UniProt Q9HCU9, sequence (Q9HCU9 whole entry, looked up): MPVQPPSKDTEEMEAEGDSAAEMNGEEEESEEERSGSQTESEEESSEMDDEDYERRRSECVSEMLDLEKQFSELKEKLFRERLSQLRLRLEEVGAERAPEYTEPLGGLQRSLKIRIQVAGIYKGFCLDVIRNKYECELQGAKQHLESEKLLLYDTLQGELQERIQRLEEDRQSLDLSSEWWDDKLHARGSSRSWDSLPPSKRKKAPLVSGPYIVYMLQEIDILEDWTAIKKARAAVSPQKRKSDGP
inactive: [2] 0.075 | [4] 0.09 | [6] -0.041 | [7] 0.024 | [8] 0.119
active: [1] -0.656

BRAF, A0A2R8Y8E0
active: [9] -0.987
inactive: erlotinib 0.073 | [1] 0.15 | [3] 0.083 | [4] -0.248 | [6] -0.047 | [7] -0.235 | [8] -0.26

BRD2 isoform 2 (UniProt P25440)
UniProt P25440, sequence (P25440 whole entry, looked up): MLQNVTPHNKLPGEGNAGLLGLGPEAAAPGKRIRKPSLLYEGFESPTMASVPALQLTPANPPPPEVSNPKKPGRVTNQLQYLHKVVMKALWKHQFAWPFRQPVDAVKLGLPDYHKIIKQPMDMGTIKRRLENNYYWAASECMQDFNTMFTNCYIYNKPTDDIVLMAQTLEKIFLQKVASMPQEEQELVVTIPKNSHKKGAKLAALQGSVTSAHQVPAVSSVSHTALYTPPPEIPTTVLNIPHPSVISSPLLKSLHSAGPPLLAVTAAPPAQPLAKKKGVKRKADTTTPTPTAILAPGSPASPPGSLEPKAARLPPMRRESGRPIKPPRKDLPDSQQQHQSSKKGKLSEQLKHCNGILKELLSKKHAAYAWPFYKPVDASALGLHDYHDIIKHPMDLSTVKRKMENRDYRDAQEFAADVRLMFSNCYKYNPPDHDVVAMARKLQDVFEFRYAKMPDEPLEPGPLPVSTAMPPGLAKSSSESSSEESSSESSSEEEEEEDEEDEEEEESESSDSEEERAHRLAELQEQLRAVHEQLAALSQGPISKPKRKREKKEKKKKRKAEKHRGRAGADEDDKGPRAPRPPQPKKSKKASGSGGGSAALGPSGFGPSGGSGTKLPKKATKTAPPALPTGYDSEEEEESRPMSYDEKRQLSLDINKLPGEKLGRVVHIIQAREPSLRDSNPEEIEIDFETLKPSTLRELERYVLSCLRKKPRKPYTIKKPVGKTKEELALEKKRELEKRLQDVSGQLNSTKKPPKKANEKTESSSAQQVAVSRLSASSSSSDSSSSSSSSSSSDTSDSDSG
inactive: erlotinib -0.552 | [3] 0.204 | [4] -0.073 | [5] 0.367 | [6] 0.137 | [7] -0.08 | [8] -0.002

ATXN7L3 isoform 2 (UniProt Q14CW9)
inactive: erlotinib 0.069 | [1] -0.31 | [3] 0.071 | [4] 0.025 | [5] 0.159 | [9] -0.122 | [6] -0.037

AUH (UniProt Q13825)
inactive: erlotinib 0.155 | [1] 0.042 | [3] -0.035 | [4] -0.122 | [5] 0.112 | [9] 0.039 | [6] 0.065 | [7] -0.028 | [8] 0.059

ADD3 isoform 2 (UniProt Q9UEY8)
inactive: [1] 0.171 | [2] -0.049 | [4] 0.057 | [9] 0.009 | [6] 0.047 | [7] -0.016 | [8] 0.034

ALDH2 isoform 2 (UniProt P05091)
UniProt P05091, sequence (P05091 whole entry, looked up): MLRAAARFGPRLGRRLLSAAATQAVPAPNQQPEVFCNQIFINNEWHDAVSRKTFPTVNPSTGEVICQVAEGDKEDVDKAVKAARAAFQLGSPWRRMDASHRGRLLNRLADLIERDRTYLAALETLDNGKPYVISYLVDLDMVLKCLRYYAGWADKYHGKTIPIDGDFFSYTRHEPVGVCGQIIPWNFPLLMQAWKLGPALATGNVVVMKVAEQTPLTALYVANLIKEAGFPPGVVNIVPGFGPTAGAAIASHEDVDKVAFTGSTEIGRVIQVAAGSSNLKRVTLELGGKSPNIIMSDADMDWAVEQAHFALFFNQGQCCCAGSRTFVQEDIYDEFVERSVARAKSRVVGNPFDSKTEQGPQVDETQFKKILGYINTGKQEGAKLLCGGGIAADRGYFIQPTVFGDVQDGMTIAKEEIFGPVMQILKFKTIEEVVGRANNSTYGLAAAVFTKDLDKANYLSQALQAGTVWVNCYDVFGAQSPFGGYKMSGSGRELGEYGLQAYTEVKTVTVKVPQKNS
inactive: [1] -0.197 | [2] -0.106 | [4] 0.6 | [5] 0.07 | [9] -0.263 | [6] 0.131 | [7] 0.208 | [8] 0.032

ACSL6 isoform 1 (UniProt Q9UKU0)
inactive: erlotinib -0.066 | [2] 0.02 | [3] 0.025 | [5] -0.083 | [9] -0.061 | [7] -0.03 | [8] 0.04

ANK2 (UniProt Q01484)
inactive: erlotinib -0.089 | [1] -0.173 | [3] -0.028 | [4] 0.325 | [5] -0.059 | [9] 0.011 | [6] -0.031 | [7] -0.126 | [8] -0.131

AUNIP isoform 2 (UniProt Q9H7T9)
inactive: erlotinib -0.023 | [1] 0.066 | [3] 0.297 | [4] 0.083 | [6] 0.027 | [7] 0.041 | [8] 0.066

ATXN3 isoform 1 (UniProt P54252)
UniProt P54252, sequence (P54252 whole entry, looked up): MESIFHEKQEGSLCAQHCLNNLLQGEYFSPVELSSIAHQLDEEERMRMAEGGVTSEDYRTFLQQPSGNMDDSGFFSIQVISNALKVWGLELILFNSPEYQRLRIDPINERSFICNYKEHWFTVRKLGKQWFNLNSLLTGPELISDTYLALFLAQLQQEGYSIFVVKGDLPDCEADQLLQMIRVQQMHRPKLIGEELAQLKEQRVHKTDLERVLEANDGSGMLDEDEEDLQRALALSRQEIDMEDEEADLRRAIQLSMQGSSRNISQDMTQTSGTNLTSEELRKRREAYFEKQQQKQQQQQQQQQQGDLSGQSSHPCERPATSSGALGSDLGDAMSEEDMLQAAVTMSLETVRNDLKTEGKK
inactive: erlotinib 0.082 | [1] 0.107 | [3] 0.038 | [4] -0.042 | [5] 0.082 | [9] -0.038 | [6] -0.115 | [7] -0.073 | [8] -0.002
